Assay outcomes as filed in PubChem BioAssay.
hgDAF12 agonist = hgDAF-12 agonism, primary luciferase screen | 370,000 tested, 1.8% active | activation, % at 6.8 µM | HEK293 GAL4-hgDAF12 UAS-luciferase reporter, agonist luminescence; normalized to butyrate control;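 active means activation above a cutoff set at the mean of all screened compounds plus 3 SD, cut at about 10% in these data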;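 further: 0% = DMSO wells and 100% = sodium butyrate wells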
DAX1 inh-1 = inhibitors of human orphan nuclear receptor DAX1 (NR0B1); HEK293 Gal4-DAX1 luciferase reporter, luminescence; inhibition, % at 6.75 µM; 340,000 tested, 0.99% active; AID 504766;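 active means inhibition above the mean over all tested compounds plus 3 SD, cut at about 4.2% in these data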;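 further: 0% = DAX1-transfected cells with DMSO and 100% = empty-vector control cells with DMSO; inhibition shows as a rise in luminescence from relieved DAX1 repression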
Target sequence (P51843 207-470 limits assumed): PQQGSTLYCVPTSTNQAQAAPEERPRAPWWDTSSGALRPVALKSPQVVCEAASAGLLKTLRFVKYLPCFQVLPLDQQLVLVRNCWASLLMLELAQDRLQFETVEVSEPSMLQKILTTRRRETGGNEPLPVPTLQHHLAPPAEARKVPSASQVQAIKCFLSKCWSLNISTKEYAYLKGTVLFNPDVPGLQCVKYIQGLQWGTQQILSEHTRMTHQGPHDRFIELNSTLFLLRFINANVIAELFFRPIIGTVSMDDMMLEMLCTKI
hcDAF12 agonist = activators of H. contortus DAF-12 nuclear receptor | HEK293 hcDAF-12 lit1-tk-luc reporter, luminescence; 0% DMSO, 100% Δ7-dafachronic acid | 370,000 tested, 1.4% active | activation, % at 6.8 µM;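 active means activation above the mean of all tested compounds plus 3 SD, cut at about 5.5% in these data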;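 further: 100% = response to 3 µM Δ7-dafachronic acid high control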
ssDAF-12 act = activates DAF-12 receptor from parasite S. stercoralis; HEK293 ssDAF-12/GRIP1 lit1-tk-luc reporter, luminescence; % of 3 µM dafachronic acid response; activation, % at 6.8 µM; 370,000 tested, 1% active;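 active means activation above the mean over all tested compounds plus 3 SD, cut at about 0.9% in these data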;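 further: 0% = DMSO-only wells and 100% = 3 µM delta7-dafachronic acid wells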
DAX1 inh-2 = inhibitors of DAX1 repression of SF-1 activated StAR promoter; inhibition, % at 6.8 µM; HEK293T StAR-luciferase reporter, SF-1/DAX-1 repression relief; 370,000 tested, 1.1% active;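 active means inhibition above the mean over all tested compounds plus 3 SD, cut at about 3.6% in these data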;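 further: 0% = DAX-1 cells with DMSO and 100% = cells lacking DAX-1 with DMSO; higher inhibition means more luminescence from relief of DAX-1 repression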
LXR ag = LXR-beta agonism as hcDAF-12 counter-screen | shares compounds with hcDAF12 agonist | HEK293 Gal4-LXR tk-luc reporter, luminescence, 24 h; normalized: DMSO 0%, positive control 100% | activation, % at 6.8 µM | 3,400 tested, under 10 active | AID 743027;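 active means mean percent activation of the reporter above a cutoff set as the average over tested compounds plus their standard deviation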
Target sequence (P55055 whole entry, looked up, the tested form may be a part): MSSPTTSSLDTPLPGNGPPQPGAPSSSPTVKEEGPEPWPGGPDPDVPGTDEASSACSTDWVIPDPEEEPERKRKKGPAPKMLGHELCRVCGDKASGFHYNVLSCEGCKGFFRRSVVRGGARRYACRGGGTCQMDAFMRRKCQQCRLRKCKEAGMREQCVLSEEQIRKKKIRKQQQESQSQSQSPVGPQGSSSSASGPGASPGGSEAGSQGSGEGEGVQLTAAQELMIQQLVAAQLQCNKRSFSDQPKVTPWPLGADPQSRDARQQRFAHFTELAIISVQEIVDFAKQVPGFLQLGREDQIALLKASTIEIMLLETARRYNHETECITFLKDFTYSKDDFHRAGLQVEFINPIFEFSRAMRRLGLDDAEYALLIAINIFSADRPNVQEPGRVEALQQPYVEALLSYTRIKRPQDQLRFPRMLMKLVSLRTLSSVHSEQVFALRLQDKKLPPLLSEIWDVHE
hcDAF12 conf = confirmation of H. contortus DAF-12 agonists | shares compounds with hcDAF12 agonist | activation, % at 6.8 µM | 3,400 tested, 61% active | AID 743032 | HEK293 hcDAF-12 lit1-tk-luc reporter, luminescence; % of Δ7-dafachronic acid response;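 active means mean activation across triplicate tests above the threshold derived from the earlier primary screen, cut at about 5.5% in these data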;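 further: 0% = DMSO only wells and 100% = 3 µM Δ7-dafachronic acid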
* marks the source's active call; other numbers are inactive results; · = not tested or not shown. Compounds with a hit are over-represented: about 4.1% of the library has one in this group of screens.

SMILES | hgDAF12 agonist | DAX1 inh-1 | hcDAF12 agonist | ssDAF-12 act | DAX1 inh-2 | LXR ag | hcDAF12 conf
Cc1cccc(N=Nc2c(O)[nH]c3ccc(Br)cc23)c1 | 6.6 | 1.1 | 11.7* | 0.7 | 0.3 | 0.2 | 6.3*
CCOc1ccc(NCc2cc3cc(OC)ccc3[nH]c2=O)cc1 | 0.4 | -2.3 | 1.9 | -0.9 | 0.7 | · | ·
Cc1cc2ccccc2n1CCNC(=O)c1ccc(Br)o1 | 2.5 | 2.5 | 8.0* | 0.2 | 3.2 | 0.0 | -0.7
O=C(NCC(c1ccco1)N1CCCCC1)c1ccc([N+](=O)[O-])s1 (configuration not stated) | -4.5 | · | -0.2 | -1.7 | -4.5 | · | ·
CCOC(=O)[C@@]12CCCC3=C1N(CCC3)C(=O)[C@H]2CC(=O)NCCC(C)C | 1.2 | · | -0.8 | -1.7 | -1.0 | · | ·
COC(=O)c1cc(S(=O)(=O)NCc2ccccc2OC)cn1C | -1.9 | 1.1 | 0.5 | -1.3 | -0.2 | · | ·
CCC(CC)C(=O)Oc1c(C(=O)N(C)C)cccc1-c1ccccc1 | -0.3 | -0.1 | 1.2 | -1.4 | 1.1 | · | ·
COc1ccc(-c2c(Cc3ccccc3)nc(NC(=O)c3ccccc3)n2Cc2ccccc2)cc1 | -0.2 | · | -1.7 | -1.8 | 0.8 | · | ·
O=C(COC(=O)CN1C(=O)C2CCCCC2C1=O)Nc1ccc(S(=O)(=O)N2CCOCC2)cc1 (configuration not stated) | 0.8 | 0.7 | 8.9* | 1.5* | 0.1 | -0.2 | 3.3
O=C(Nc1nnc(SCc2ccc(Cl)cc2)s1)c1ccco1 | 4.2 | -0.4 | 6.9* | 0.9 | 0.0 | -0.2 | 0.0
Cc1cnc(NC(=O)c2ccc(OCC3CCCO3)cc2)s1 (configuration not stated) | 8.8 | -2.6 | 4.6 | -0.2 | 2.1 | · | ·
Cc1ccc(S(=O)(=O)NN/C(=N/S(=O)(=O)c2ccccc2)c2ccccc2)cc1 | -0.4 | 0.5 | -1.7 | -1.2 | 0.0 | · | ·
CCc1ccc(NC(=O)CN(C(=O)N2CCN(CC)CC2)S(=O)(=O)c2ccc(C)cc2)cc1 | 4.2 | 2.6 | 0.2 | -1.6 | -3.4 | · | ·
CCC(C)(C)C1CCC2(CC1)NC(=O)N(CC(=O)NCCc1c[nH]c3ccccc13)C2=O (configuration not stated) | 5.2 | 0.8 | 6.8* | 0.4 | -0.2 | -0.2 | 2.8
Cc1[nH]c2ccccc2c1-c1csc(N)n1 | 2.1 | -1.1 | 1.0 | -0.6 | -0.5 | · | ·
COC(=O)c1cccc(C(=O)Nc2ccc(C)cc2)n1 | 7.5 | 0.2 | 7.1* | 1.0* | 2.7 | 0.3 | 7.5*
Cc1ccccc1N1CCN(C(=O)CCn2nnc3ccccc32)CC1 | 13.2* | · | 8.5* | -0.4 | 2.9 | 0.9 | 6.4*
O=C(Nc1ccc2c(c1)OCO2)c1ccc(Br)o1 | 13.2* | 0.9 | 9.0* | 0.3 | 2.9 | 0.2 | 4.5
CCOc1ccc(-n2c(SCC(=O)Nc3cc(C)c(NC(=O)c4ccccc4)cc3OC)nnc2-c2ccncc2)cc1 | 2.2 | · | -2.5 | -0.1 | -2.1 | · | ·
O=C(N/N=C/c1c[nH]c2ccccc12)c1ccccc1Cl | 5.1 | 0.9 | 4.5 | 0.4 | 0.3 | · | ·
COC(=O)[C@]12C[C@H](CC(=O)NCc3cccc4ccccc34)C(=O)N(Cc3ccc(Cl)cc3Cl)C1=C[C@H](C(C)(C)C)O[C@@H]2C | 0.5 | · | 0.7 | -1.4 | -1.2 | · | ·
CCOC(=O)[C@@]12CN(C(=O)OC(C)(C)C)CC=C1N(Cc1ccc(OC)cc1)C(=O)[C@H]2CC(=O)N1CCOCC1 | 0.1 | · | 0.2 | -1.4 | -0.5 | · | ·
Nc1cc2c(cc1N)-c1ccccc1C2 | 7.9 | 3.5 | 6.7* | -0.2 | 3.8* | 0.0 | 4.0
CCOc1cc(C(=O)N/N=C/c2cn(-c3ccccc3)nc2-c2cc3ccccc3o2)cc(OCC)c1OCC | 8.9 | 2.9 | 7.9* | -0.2 | 1.9 | 0.7 | 5.8*
CCc1ccc2oc(-c3cc(N)ccc3O)nc2c1 | 8.5 | -1.6 | 8.3* | 0.1 | 2.3 | 0.8 | 7.7*
SMILES | hgDAF12 agonist | DAX1 inh-1 | hcDAF12 agonist | ssDAF-12 act | DAX1 inh-2 | LXR ag | hcDAF12 conf
CC1(C)CC(=O)C2=C(C1)OC(N)=C(C#N)[C@@]21C(=O)N(CC(N)=O)c2ccccc21 | -1.5 | -0.4 | 1.1 | -1.4 | -0.1 | · | ·
CC(C)(C)C(=O)OC12CCCN(C1)/C(=C/c1cccnc1)C2 (configuration not stated) | 0.3 | · | -0.5 | -0.7 | -1.2 | · | ·
CC(=O)Oc1c(Br)cc(N(C(C)=O)S(=O)(=O)c2ccccc2)c2ccccc12 | -0.2 | -0.9 | 12.4* | 0.5 | -1.7 | -0.2 | 1.8
COc1ccc(Nc2nc(N)nc(CSC(=S)N3CCCCC3)n2)cc1 | 7.7 | 3.9 | 0.3 | -1.0 | 0.1 | · | ·
Cc1cc(C)c2c(N)c3cccc(C)c3nc2n1 | 3.6 | 2.4 | 10.1* | 1.7* | 1.6 | 1.7 | 31.3*
COc1ccccc1NC(=O)Cn1nnc(-c2ccccc2NS(=O)(=O)c2ccccc2)n1 | -5.2 | -2.1 | -2.2 | -1.5 | -1.9 | · | ·
O=c1c(=Nc2ccccc2O)c(=O)c2ccccc12 | -0.2 | -0.2 | 8.3* | -0.9 | -1.1 | 0.7 | 5.4
CN1CC(=O)N2[C@@H](C[C@]3(c4c[nH]c5ccccc45)c4ccccc4N(S(=O)(=O)c4ccccc4)[C@H]23)C1=O | -0.6 | · | 6.6* | 0.0 | · | -0.1 | 3.9
CN1/C(=C/C(=O)c2cccs2)Sc2ccccc21 | 17.7* | 1.0 | 21.8* | 4.5* | 4.4* | 2.2 | 24.0*
Cc1c(C(=O)Nc2ccc(N3CCOCC3)cc2)oc2ccccc12 | 4.7 | 0.8 | 10.5* | -0.1 | 0.6 | 0.8 | 8.6*
CC(=O)c1cc(O)c2ccccc2c1O | 1.9 | 2.2 | 10.4* | 0.4 | 0.1 | 0.1 | 3.5
COCCCNC(=O)c1cc2c(-c3cccc(OC)c3)nn(C)c2s1 | -1.0 | -0.1 | -1.8 | -0.8 | -0.6 | · | ·
O=C(Nn1cnnc1)c1ccncc1 | 2.6 | 1.4 | 0.1 | -1.0 | -0.1 | · | ·
CN(C)C(=S)N=Nc1[nH]c2ccccc2c1O | 12.7* | · | 7.3* | 1.4* | 1.3 | 0.1 | 3.3
O=C1CSc2ccc(C(=O)NCCc3ccc(Cl)cc3Cl)cc2N1 | 2.1 | 0.8 | -0.1 | -1.1 | 2.8 | · | ·
C/C(=N\NC(=O)c1cc(C)oc1C)c1ccc2ccccc2c1 | 11.5* | 4.4* | 7.2* | -1.6 | 0.2 | -0.2 | -1.4
NC(=O)CSc1nnc(CNc2ccc(F)cc2)n1CC1CCCO1 (configuration not stated) | 1.3 | -0.7 | -1.0 | -0.3 | -0.5 | · | ·
Cc1cccc2c3nc4ccccc4nc3n(C)c12 | 8.5 | 2.1 | 6.7* | 0.6 | 0.8 | 0.6 | 11.4*
O=C(c1ccc(C(F)(F)F)cc1)N(CCCn1ccnc1)C(c1ccccn1)c1nc2ccccc2[nH]1 (configuration not stated) | 5.2 | · | 7.5* | 0.5 | 1.6 | -0.1 | 4.7
